Source: ChEMBL document CHEMBL1961873, “Compounds: GSK PKIS; Assays: Nanosyn kinase panel” (2012)
Values joined by “and” are separate entries in the source; they are usually repeats but may differ in a detail not shown here. Equal values may be shown once.

Key:
[1] = biological target: Glycogen synthase kinase-3 beta (Homo sapiens) (UniProt P49841); conditions: at 1 µM;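 note: reported values are mean percent inhibition of GSK3B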
[2] = biological target: Homeodomain-interacting protein kinase 1 (Homo sapiens) (UniProt Q86Z02); conditions: at 0.1 µM
Homeodomain-interacting protein kinase 1 (Homo sapiens), sequence (Q86Z02 whole entry, looked up): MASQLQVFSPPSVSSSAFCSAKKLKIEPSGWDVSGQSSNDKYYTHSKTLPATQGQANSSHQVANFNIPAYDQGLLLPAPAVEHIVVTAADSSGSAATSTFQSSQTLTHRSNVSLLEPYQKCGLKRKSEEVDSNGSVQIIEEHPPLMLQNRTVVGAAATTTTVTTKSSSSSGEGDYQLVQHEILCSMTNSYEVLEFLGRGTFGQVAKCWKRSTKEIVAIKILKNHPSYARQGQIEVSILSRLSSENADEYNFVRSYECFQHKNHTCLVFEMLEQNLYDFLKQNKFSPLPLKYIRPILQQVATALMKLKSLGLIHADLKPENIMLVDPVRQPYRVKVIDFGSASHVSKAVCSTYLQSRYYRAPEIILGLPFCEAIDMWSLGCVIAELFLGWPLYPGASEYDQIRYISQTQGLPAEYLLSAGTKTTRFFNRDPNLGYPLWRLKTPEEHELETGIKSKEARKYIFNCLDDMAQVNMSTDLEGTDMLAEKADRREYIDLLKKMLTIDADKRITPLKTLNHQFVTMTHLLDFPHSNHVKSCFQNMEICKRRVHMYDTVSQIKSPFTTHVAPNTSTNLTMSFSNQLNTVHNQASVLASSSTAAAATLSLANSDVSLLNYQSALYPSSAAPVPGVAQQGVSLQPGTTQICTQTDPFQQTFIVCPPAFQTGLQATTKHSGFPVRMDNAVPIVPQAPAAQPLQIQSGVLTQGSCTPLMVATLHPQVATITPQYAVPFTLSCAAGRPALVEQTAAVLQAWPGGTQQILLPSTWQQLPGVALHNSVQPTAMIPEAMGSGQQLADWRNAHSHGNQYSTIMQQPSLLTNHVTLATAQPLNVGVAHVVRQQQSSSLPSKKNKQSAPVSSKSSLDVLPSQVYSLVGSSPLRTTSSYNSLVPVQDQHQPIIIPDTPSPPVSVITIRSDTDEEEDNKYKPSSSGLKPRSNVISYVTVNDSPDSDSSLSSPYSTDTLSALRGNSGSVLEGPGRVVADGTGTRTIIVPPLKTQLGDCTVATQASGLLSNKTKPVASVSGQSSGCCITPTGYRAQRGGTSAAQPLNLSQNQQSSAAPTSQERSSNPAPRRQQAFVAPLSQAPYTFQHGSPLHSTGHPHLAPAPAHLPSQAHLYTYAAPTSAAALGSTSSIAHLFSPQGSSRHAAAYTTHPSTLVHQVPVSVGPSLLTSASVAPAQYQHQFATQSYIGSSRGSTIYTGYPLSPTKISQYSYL

[3] = biological target: Homeodomain-interacting protein kinase 1 (Homo sapiens) (UniProt Q86Z02); conditions: at 1 µM
[4] = biological target: T1, Homeodomain-interacting protein kinase 4 (Homo sapiens) (UniProt Q8NE63); conditions: at 0.1 µM
T1 sequence (whole entry): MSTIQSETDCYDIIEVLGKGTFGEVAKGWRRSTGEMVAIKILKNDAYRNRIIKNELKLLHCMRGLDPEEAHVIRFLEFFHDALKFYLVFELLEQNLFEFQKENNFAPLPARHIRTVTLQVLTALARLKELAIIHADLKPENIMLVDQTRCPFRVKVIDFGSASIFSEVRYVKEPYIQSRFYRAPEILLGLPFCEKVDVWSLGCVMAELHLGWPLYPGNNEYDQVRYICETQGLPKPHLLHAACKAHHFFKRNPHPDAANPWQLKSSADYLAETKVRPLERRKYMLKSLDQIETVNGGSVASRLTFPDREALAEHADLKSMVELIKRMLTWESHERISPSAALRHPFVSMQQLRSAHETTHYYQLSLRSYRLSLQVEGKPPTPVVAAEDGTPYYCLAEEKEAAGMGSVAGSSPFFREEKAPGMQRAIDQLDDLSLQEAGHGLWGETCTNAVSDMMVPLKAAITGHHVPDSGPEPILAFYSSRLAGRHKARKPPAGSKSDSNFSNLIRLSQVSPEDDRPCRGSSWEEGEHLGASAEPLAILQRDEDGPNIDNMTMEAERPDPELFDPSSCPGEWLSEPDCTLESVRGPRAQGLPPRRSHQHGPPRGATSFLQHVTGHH

[5] = biological target: T1, Homeodomain-interacting protein kinase 4 (Homo sapiens); conditions: at 1 µM
[6] = biological target: Mitogen-activated protein kinase 9 (Homo sapiens) (UniProt P45984); conditions: at 0.1 µM
Mitogen-activated protein kinase 9 (Homo sapiens), sequence (P45984 whole entry, looked up): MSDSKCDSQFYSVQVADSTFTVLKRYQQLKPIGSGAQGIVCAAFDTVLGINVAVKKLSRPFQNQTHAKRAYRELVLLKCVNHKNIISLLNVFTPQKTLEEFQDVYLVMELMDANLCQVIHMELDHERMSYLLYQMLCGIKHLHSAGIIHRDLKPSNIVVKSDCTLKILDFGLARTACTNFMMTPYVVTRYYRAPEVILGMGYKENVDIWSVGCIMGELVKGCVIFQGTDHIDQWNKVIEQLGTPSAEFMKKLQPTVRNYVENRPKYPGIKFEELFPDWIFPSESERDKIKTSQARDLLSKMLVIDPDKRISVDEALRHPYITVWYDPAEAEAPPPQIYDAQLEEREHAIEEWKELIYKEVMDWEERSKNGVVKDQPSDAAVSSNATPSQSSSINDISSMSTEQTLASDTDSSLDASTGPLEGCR

[7] = biological target: Mitogen-activated protein kinase 9 (Homo sapiens) (UniProt P45984); conditions: at 1 µM
[8] = biological target: Mitogen-activated protein kinase 1 (Homo sapiens) (UniProt P28482); conditions: at 0.1 µM
Mitogen-activated protein kinase 1 (Homo sapiens), sequence (P28482 whole entry): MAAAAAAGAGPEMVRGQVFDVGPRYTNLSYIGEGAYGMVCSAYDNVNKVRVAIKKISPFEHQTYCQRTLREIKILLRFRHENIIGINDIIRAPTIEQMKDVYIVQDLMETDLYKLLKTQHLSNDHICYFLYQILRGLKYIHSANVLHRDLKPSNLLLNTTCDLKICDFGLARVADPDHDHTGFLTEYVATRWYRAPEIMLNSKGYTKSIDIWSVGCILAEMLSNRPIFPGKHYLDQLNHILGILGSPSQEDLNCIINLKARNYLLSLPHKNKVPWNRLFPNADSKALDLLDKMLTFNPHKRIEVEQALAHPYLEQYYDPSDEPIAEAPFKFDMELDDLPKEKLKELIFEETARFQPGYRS

[9] = biological target: Mitogen-activated protein kinase 1 (Homo sapiens) (UniProt P28482); conditions: at 1 µM
[10] = biological target: Mitogen-activated protein kinase 3 (Homo sapiens) (UniProt P27361); conditions: at 0.1 µM
Mitogen-activated protein kinase 3 (Homo sapiens), sequence (P27361 whole entry): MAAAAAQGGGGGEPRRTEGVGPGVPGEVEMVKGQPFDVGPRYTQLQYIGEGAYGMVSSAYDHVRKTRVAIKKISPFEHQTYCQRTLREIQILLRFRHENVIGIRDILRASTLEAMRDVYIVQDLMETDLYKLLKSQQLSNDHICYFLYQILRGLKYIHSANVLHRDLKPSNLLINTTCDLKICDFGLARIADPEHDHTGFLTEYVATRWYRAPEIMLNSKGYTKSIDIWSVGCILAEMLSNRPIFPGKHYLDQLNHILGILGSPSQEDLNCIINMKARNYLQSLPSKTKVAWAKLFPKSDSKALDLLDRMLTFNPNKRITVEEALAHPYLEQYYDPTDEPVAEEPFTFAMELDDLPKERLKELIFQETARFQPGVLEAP

[11] = biological target: Mitogen-activated protein kinase 3 (Homo sapiens) (UniProt P27361); conditions: at 1 µM
[12] = biological target: SRSF protein kinase 3 (Homo sapiens) (UniProt Q9UPE1); conditions: at 0.1 µM
SRSF protein kinase 3 (Homo sapiens), sequence (Q9UPE1 whole entry): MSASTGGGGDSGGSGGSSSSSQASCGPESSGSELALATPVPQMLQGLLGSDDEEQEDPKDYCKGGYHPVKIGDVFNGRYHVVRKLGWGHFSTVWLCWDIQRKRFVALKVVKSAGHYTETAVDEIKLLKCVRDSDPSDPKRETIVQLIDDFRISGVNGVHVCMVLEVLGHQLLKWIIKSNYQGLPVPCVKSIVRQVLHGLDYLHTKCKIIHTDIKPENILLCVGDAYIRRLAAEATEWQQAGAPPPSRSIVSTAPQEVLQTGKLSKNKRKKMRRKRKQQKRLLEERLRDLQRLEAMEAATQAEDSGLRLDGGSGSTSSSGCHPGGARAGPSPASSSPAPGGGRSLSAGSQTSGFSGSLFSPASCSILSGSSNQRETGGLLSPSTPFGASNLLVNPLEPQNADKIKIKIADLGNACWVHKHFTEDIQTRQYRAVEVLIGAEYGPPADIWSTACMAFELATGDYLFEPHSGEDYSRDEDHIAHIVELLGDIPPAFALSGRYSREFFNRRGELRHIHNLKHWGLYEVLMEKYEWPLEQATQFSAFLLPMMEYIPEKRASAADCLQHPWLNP

[13] = biological target: SRSF protein kinase 3 (Homo sapiens) (UniProt Q9UPE1); conditions: at 1 µM
[14] = biological target: Mitogen-activated protein kinase 14 (Homo sapiens) (UniProt Q16539); conditions: at 0.1 µM
Mitogen-activated protein kinase 14 (Homo sapiens), sequence (Q16539 whole entry): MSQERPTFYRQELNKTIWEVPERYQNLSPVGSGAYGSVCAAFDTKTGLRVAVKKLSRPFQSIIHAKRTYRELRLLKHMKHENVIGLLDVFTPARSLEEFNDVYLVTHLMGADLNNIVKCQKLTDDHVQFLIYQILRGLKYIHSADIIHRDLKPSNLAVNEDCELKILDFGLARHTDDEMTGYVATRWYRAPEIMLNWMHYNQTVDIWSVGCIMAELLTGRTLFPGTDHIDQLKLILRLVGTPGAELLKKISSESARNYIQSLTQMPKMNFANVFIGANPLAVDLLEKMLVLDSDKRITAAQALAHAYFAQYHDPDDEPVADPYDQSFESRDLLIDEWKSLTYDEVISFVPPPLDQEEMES

[15] = biological target: Mitogen-activated protein kinase 14 (Homo sapiens) (UniProt Q16539); conditions: at 1 µM
[16] = biological target: Mitogen-activated protein kinase 11 (Homo sapiens) (UniProt Q15759); conditions: at 0.1 µM
Mitogen-activated protein kinase 11 (Homo sapiens), sequence (Q15759 whole entry): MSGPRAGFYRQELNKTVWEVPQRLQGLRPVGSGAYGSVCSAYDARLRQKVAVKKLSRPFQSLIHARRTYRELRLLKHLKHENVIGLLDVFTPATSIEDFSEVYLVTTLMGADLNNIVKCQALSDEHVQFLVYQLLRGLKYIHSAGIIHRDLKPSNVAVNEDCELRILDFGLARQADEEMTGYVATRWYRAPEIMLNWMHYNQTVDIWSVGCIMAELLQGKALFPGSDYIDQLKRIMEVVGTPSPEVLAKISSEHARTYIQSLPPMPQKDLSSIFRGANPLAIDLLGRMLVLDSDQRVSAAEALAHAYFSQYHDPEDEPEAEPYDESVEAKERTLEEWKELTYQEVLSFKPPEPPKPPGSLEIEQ

[17] = biological target: Mitogen-activated protein kinase 11 (Homo sapiens) (UniProt Q15759); conditions: at 1 µM
[18] = biological target: T2, Mitogen-activated protein kinase 13 (Homo sapiens) (UniProt O15264); conditions: at 0.1 µM
T2 sequence (whole entry): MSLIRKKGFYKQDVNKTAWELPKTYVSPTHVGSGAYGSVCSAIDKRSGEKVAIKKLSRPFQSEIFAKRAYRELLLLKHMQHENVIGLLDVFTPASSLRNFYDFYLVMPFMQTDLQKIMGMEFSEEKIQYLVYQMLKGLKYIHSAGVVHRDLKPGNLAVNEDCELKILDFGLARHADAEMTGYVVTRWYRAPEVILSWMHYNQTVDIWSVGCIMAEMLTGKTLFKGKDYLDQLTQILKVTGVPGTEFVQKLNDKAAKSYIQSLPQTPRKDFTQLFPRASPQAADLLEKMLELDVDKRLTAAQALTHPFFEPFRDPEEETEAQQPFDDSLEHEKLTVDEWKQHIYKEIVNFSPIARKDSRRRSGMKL

[19] = biological target: T2, Mitogen-activated protein kinase 13 (Homo sapiens); conditions: at 1 µM
[20] = biological target: T3, Mitogen-activated protein kinase 12 (Homo sapiens) (UniProt P53778); conditions: at 0.1 µM
T3 sequence (whole entry): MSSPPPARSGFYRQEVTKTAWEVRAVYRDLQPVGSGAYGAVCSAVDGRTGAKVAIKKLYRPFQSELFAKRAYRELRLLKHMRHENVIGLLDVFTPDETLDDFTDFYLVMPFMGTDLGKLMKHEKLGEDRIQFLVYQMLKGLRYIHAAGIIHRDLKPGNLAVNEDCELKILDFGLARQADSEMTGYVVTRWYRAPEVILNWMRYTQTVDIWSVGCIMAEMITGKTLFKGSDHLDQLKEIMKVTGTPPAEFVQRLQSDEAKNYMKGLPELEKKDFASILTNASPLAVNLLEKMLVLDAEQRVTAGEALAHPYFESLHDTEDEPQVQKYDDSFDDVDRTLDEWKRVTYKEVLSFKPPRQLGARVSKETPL

Glycogen synthase kinase-3 beta (Homo sapiens), sequence (P49841 whole entry, looked up): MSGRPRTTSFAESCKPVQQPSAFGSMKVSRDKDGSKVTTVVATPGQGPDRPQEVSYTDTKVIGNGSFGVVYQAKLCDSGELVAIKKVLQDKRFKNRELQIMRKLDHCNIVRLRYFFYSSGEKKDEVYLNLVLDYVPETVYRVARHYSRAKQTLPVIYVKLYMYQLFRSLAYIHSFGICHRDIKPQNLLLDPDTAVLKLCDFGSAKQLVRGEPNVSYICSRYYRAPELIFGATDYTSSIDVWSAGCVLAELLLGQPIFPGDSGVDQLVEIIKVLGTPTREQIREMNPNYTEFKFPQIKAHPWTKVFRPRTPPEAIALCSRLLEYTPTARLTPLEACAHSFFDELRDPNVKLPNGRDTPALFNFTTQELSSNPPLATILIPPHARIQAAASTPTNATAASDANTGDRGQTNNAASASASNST

| Compound | inhibition [1] | inhibition [2] | inhibition [3] | inhibition [4] | inhibition [5] | inhibition [6] | inhibition [7] | inhibition [8] | inhibition [9] | inhibition [10] | inhibition [11] | inhibition [12] | inhibition [13] | inhibition [14] | inhibition [15] | inhibition [16] | inhibition [17] | inhibition [18] | inhibition [19] | inhibition [20] |
| --- | --- | --- | --- | --- | --- | --- | --- | --- | --- | --- | --- | --- | --- | --- | --- | --- | --- | --- | --- | --- |
| O=C(O[C@H]1CN[C@H](C#Cc2cc3ncnc(Nc4ccc5c(cnn5Cc5ccccc5)c4)c3s2)C1)N1CCOCC1 | 3.77% | -3.77% | -1.24% | -1.27% | -0.32% | 0.01% | 0.13% | 0.84% | -0.13% | -0.77% | 1.75% | -1.9% | -0.82% | 0.21% | 0.45% | 1.51% | 4.76% | -1.3% | -2.91% | -1.24% |
| COC(=O)Nc1nc2ccc(Oc3ccc(NC(=O)Nc4cc(C(F)(F)F)ccc4F)cc3)cc2s1 | 5.68% | -1.19% | 0.81% | 6.92% | 33.5% | -0.14% | 3.25% | -1.09% | 0.7% | 0.14% | -0.75% | 0.81% | 9.68% | 18.9% | 63.7% | 7.18% | 51.5% | 0.05% | 0.18% | 0.98% |
| Cc1cc(O)cc(C)c1/C=C/c1cncc(C(N)=O)c1 | 1.95% | 0.55% | 3.38% | 0.22% | 1.54% | 1.69% | 2.53% | 1.25% | 2.53% | 0.31% | 2.77% | 1.7% | 1.04% | 4.9% | 6.5% | 0.52% | 0.8% | 2.3% | 1.36% | 1.1% |
| CN1CCN(Cc2ccc(-c3cc4ncnc(Nc5ccc(OCc6cccc(F)c6)c(Cl)c5)c4s3)o2)CC1 | 4.12% and 11.3% | -3.31% and 2.8% | 0.3% and 2.78% | -0.43% and 2.01% | 0.76% and 4.59% | 0.58% and 7.12% | 2.65% and 8.42% | 9.37% and 6.21% | 4.78% and 9.62% | 2.39% and 7.04% | 4.3% and 6.64% | -2.01% and -2.56% | -1.87% and -0.88% | 11.4% and 3.49% | 11.9% and 8.59% | 7.76% and 7.78% | 11.5% and 9.04% | 2.21% and 1.13% | 1.76% and 5.79% | 1.79% and 3.59% |
| N#Cc1cccc(Nc2ncc(-c3ccccc3)o2)c1 | 16.9% | 3.5% | 20.2% | 6.92% | 36.4% | 1.32% | 2.85% | 1.39% | 3.01% | 2.87% | 4.14% | -0.78% | 0.7% | 2.24% | 3.69% | 1.51% | 5.93% | -0.16% | 2.33% | 3.74% |
| CN1CCC(C(=O)Nc2n[nH]c3nc(-c4ccc(O)cc4)c(Br)cc23)CC1 |  | 2.86% and -1.65% | 20.1% and 19.3% | 0.89% and 1.06% | 5.87% and 4.37% | 5.88% and 4.7% | 16.6% and 13.9% | 6.51% and 1.55% | 12.1% and 3.95% | 5.16% and 1.61% | 6.59% and 1.2% | -1.97% and -1.1% | -0.76% and -0.97% | 1.69% and 4.12% | 13% and 10.5% | 4.89% and 2.05% | 17.5% and 8.93% | 2.74% and 2.79% | 13.7% and 11.6% | 4.48% and 2.47% |
| Fc1cccc(COc2ccc(Nc3ncncc3C#Cc3ccccc3)cc2Cl)c1 | 6.26% | 3.88% | 4.2% | 1.31% | 1.7% | 2.97% | 7.96% | 5.17% | 4.95% | 4.94% | 5.53% | -0.87% | 0.58% | 6.33% | 11.6% | 3.77% | 8.28% | -1.02% | 3.79% | 2.17% |
